The source of these data is PubChem BioAssay.

The nature of test [1]: reducers of endogenous Her2 protein level, primary screen, SKBR3 breast tumor cells, AlphaScreen, ATP viability (AID 461;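 active = Her2 level under about 52% in both replicate screens, with viability over 70% of control, limit read from the data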;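 as to Her2 level: lower value means less Her2 protein in the cells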;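 as to viability: percent of carrier control wells set as 100% viability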). The settings on record: 18-24 h, measured here: SKBR3 viability, ATP luminescence, at 10 µM. A general note: Bead proximity is the source of the signal in Alpha formats.
Test [2] deals with Receptor tyrosine-protein kinase erbB-2 (Homo sapiens) (UniProt P04626). The description is as above. The settings on record: 18-24 h, at 10 µM, stronger effect = lower value.
Test [3] can be described thus: SK-BR-3 cell growth inhibitors, pilot screen, 24 h, human (AID 572;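 active = viability at or below 10% of carrier control in both of two separate runs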;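 also: compound exposure lasted between 18 and 24 h rather than exactly 24 h; 100% = carrier-treated control wells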). The settings on record: SK-BR-3 viability, CellTiter-Glo luminescence, at 10 µM, stronger effect = lower value.
Test [4] is described as follows: growth inhibitors of H69AR lung tumor, primary screen, human, duplicate replicates (AID 580;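 active = viability at or under a set limit in both replicates, limit being median viability minus 3 SD, cut at about 48% in these data, passing the limit was not always enough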;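 also: 100% = mean luminescence of untreated wells and 0% = no signal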). The settings on record: H69AR lung tumor cells viability, ATP luminescence, 72 h; at 10 µM; stronger effect = lower value.
A short description of test [5]: reversal of MRP1-mediated doxorubicin resistance, pilot screen, H69AR cells, doxorubicin co-treatment (AID 601;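 active = viability loss from added drug above about 55%, and viability with drug at most 40%, in both replicates, limit read from the data, passing the limit was not always enough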). The settings on record: CellTiter-Glo, 72 h, at 10 µM; for differential viability (reversal): stronger effect = higher value. (In general: Cellular ATP, detected with luciferase, serves as a proxy for viable cell number.)
Test [6] in a line: 384-well plate pilot, post-Golgi transport modulator project, inhibition of yeast transport mutant growth (AID 636; in the data active = inhibition above about 31%). The settings on record: absorbance 615 nm, about 18 h, stronger effect = higher value.
Test [7] in a line: growth suppression of yeast trafficking mutant, preliminary HTS, modulators of trafficking downstream of Golgi apparatus project, 1536-format plate, OD 615 nm (AID 637; in the data active = inhibition above about 30%). The settings on record: yeast transport mutant growth, absorbance 615 nm, 18 h; stronger effect = higher value.
Test [8] can be described thus: OD615 S. cerevisiae growth inhibition, permissive medium, pilot counter-assay, permissive growth control for S. cerevisiae lifespan shortening project (AID 705;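 active = growth inhibition above 25% in both replicates, a cutoff set 3 SD above the mean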). The settings on record: OD615, 24 h, at 10 µM, stronger effect = higher value.
The nature of test [9]: Restrictive medium S. cerevisiae growth inhibition, OD615, pilot screen of yeast lifespan reduction project, restrictive growth control (AID 706;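 active = growth inhibition above a set limit, 3 SD over mean compound inhibition, in both replicates, cut at about 43% in these data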;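 also: modified DeaD lifespan yeast strain shifted to restrictive glucose medium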). The settings on record: OD615, 48 h, at 10 µM, stronger effect = higher value.
A short description of test [10]: viability gain of MRP-1-high H69AR cells under doxorubicin, pilot screen, MRP-1 activator project, CellTiter-Glo, duplicate (AID 807).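 Also: compound pretreatment 18-22 h then 72 h combined with doxorubicin; 0% = doxorubicin alone and 100% = vehicle without doxorubicin.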 The settings on record: H69AR viability with doxorubicin, CellTiter-Glo luminescence; at 10 µM; stronger effect = higher value.
Test [11] in a line: growth suppression of beta-catenin knockout HCT116, pilot screen, human colon tumor cells (AID 823;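 active = cell viability at or below a set limit in both duplicate runs, the limit being the all-compound median minus 4 SD, cut at about 23% in these data, passing the limit was not always enough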;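 also: 0% = wells killed by 20 µM Hyamine and 100% = untreated DMSO cell wells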). The settings on record: CellTiter-Glo, 60 h, at 10 µM, stronger effect = lower value.
Test [12] is described as follows: growth suppression of PTEN-deleted HCT116, pilot screen, cell-based, HCT116 clonal line, CellTiter-Glo (AID 824;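 active = viability at or below 27.92% in each of two runs, the all-compound median minus 4 SD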;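 also: 0% = 20 µM Hyamine control and 100% = vehicle cell control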). The settings on record: 60 h, at 10 µM, stronger effect = lower value.
Test [13] in a line: inhibitors of the yeast RAM network, pilot screen, dse1pr::URA3 reporter, 5-FOA selection (AID 869;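 active = inhibition over a set limit, the all-compound mean plus 3 SD, in both replicate runs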;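 also: 0% = DMSO wells with no growth and 100% = 10 µM 1-NA-PP1 with full growth; RAM network block rescues cells from 5-FOA so hits raise OD615 growth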). The settings on record: S. cerevisiae dse1pr::URA3 5-FOA growth, OD615, 2 d; at 10 µM; stronger effect = higher value; strain carries analog-sensitive mutant Cbk1 kinase.
Test [14] in a line: RAM signaling pathway blockade in yeast – S. cerevisiae, Pdr1DBD-CYC8 efflux-inhibited sensitized strain, primary screen (AID 1298;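 active = RAM network inhibition above 8.4% in each of two replicates, 3 SD over the compound average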;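 also: 0% = DMSO untreated cells without growth and 100% = 10 µM 1-NA-PP1 full growth; higher means more yeast growth rescued from 5-FOA killing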). The settings on record: S. cerevisiae cbk1-as DSE1-URA3 strain, 5-FOA growth OD615, 2 d; at 50 µM; stronger effect = higher value.
Test [15] can be described thus: HUVEC growth inhibition – cell-based, human, primary screen (AID 575;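 active = viability at or below 30% in both replicate assays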;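 also: 100% = median of untreated cell wells with 0.1% DMSO on each plate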). The settings on record: HUVEC proliferation, CellTiter-Glo luminescence, 72 h; at 10 µM; stronger effect = lower value.
The mark [16] stands for this setting: H69AR cells + 2 uM doxorubicin, measured here: viability with 2 uM doxorubicin, stronger effect = lower value.
Setting [17] is: H69AR cells, compound alone cytotoxicity.

Results filed as inconclusive are left out. Calls of active or inactive are those of the source.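 The calls were made as follows, unless noted: active = viability increase at or above a cutoff of the median across tested compounds plus 3 SD (cut at about 8.5% in these data, passing the limit was not always enough); inconclusive = some gains above the cutoff, reason not given; inactive = the rest.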

Receptor tyrosine-protein kinase erbB-2 (Homo sapiens), sequence (P04626 whole entry, looked up): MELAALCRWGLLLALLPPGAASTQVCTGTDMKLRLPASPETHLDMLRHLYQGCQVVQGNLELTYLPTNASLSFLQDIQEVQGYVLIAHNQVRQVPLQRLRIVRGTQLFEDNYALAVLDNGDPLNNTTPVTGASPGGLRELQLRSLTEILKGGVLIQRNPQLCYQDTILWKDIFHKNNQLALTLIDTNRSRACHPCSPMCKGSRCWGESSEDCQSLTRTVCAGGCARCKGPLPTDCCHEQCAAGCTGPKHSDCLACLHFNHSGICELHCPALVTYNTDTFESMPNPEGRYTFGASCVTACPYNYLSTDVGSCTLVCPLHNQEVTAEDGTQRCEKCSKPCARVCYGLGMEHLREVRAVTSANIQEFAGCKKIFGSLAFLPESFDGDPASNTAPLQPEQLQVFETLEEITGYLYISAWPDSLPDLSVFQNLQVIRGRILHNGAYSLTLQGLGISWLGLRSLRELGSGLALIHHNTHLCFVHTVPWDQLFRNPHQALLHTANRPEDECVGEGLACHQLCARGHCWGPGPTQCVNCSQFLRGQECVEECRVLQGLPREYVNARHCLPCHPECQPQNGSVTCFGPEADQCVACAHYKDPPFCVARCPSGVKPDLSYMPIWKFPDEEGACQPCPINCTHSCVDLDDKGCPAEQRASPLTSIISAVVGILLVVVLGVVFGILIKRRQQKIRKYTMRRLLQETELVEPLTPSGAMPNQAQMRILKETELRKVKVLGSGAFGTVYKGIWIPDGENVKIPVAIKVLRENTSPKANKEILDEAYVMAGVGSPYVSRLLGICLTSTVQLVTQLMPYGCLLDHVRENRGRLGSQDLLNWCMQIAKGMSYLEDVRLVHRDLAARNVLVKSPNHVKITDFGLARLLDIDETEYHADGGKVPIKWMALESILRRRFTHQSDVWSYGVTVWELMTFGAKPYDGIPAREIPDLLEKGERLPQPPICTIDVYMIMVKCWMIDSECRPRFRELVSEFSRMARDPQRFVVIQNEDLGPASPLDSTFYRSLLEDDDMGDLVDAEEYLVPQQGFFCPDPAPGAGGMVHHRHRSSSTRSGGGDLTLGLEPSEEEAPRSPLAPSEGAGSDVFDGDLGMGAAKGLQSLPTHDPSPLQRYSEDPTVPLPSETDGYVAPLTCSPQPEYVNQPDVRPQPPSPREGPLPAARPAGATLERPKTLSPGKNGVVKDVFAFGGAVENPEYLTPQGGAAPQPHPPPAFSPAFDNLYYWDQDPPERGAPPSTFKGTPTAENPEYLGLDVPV

Regarding `Cc1ccc(C2c3c(oc4ccccc4c3=O)C(=O)N2c2nnc(C(C)C)s2)o1` (configuration not stated), the viability – broadly, a read-out of living cells in per cent, often relative to untreated cells – is 84% in test [1]; 84% (inactive) in test [3]; 11.2% (active) in test [4]; 14.7% in [5] (setting [16]); 11.2% in test [5] (setting [17]); 104% (inactive) in [11]. For the same molecule, the viability in test [12] was 98.1% (inactive). Moreover, the Her2 level in test [2] was 61% (inactive). For the same molecule, in [5] (H69AR cells + 2 uM doxorubicin), the differential viability (reversal) is -3.47% (inactive). Also, the results for the inhibition in [6], in test [7] and in [13] were -5.2% (inactive), 3.17% (inactive) and 0.83% (inactive), respectively. Also, the growth inhibition is -13.3% (inactive) in [8] and -9.87% (inactive) in test [9]. Besides, the viability increase in test [10] was -3.23% (inactive). Also, the RAM network inhibition in test [14] was 1.85% (inactive).

Consider `CC(Sc1n[nH]c(=O)[nH]c1=O)C(=O)OCc1ccccc1` (configuration not stated), for which the viability in [3] is 94% (inactive); in [15], 116% (inactive); in [4] it was 99.9% (inactive); in [5] (setting [16]), 88.3%; in test [5] (setting [17]), 99.9%; in [11] it was 103% (inactive). The viability in test [12] is 98.5% (inactive). Besides, the differential viability (reversal) in test [5] (H69AR cells + 2 uM doxorubicin) was 11.6% (inactive). For the same molecule, the inhibition (commonly the drop in the measured response relative to a control, in per cent) was -5.6% (inactive) in [6], -0.18% (inactive) in [7] and 1.66% (inactive) in test [13]. Also, the growth inhibition is -21.9% (inactive) in [8] and -8.41% (inactive) in [9]. The viability increase in test [10] is 0.49% (inactive). The RAM network inhibition in test [14] is 5.73% (inactive).

As to `Cc1ccc2nc(NC(=O)Cn3cc4c(n3)CCCCC4)sc2c1`, the viability is 91.5% in test [1]; 91.5% (inactive) in [3]; 93% (inactive) in [4]; 96.6% in test [5] (setting [16]); 93% in test [5] (setting [17]); 98.2% (inactive) in [11]. The viability in [12] is 97% (inactive). Further, the Her2 level in test [2] is 106% (inactive). In addition, the differential viability (reversal) in [5] (H69AR cells + 2 uM doxorubicin) was -3.56% (inactive). For the same molecule, the inhibition in [6] is 0.51% (inactive); in [7], -4.67% (inactive); in test [13] it was 2.76% (inactive). The values for the growth inhibition in test [8] and in [9] were -4.68% (inactive) and 10.6% (inactive), respectively. Moreover, in test [10], the viability increase is -3.78% (inactive). For the same molecule, the RAM network inhibition in test [14] is 3.93% (inactive).

Regarding `Cc1cc(C)c2c(=O)n(CC(=O)NCCCN3CCN(c4ccccc4F)CC3)sc2n1`, the viability is 107% in test [1]; 107% (inactive) in test [3]; 3.21% (active) in test [4]; 1.19% in test [5] (setting [16]); 3.21% in test [5] (setting [17]); 3.95% (active) in test [11]. In [12], the viability is 1.7% (active). Also, the Her2 level in test [2] is 70.5% (inactive). The differential viability (reversal) in test [5] (H69AR cells + 2 uM doxorubicin) was 2.02% (inactive). Further, the inhibition in test [6] is -4.8% (inactive); in [7], 10% (inactive); in [13], 1.52% (inactive). Moreover, the growth inhibition in [8] was 16.2% (inactive); in test [9] it was 7.71% (inactive). In addition, the viability increase in test [10] is -7.84% (inactive). For the same molecule, the RAM network inhibition in test [14] is 5% (inactive).

As to `Cc1ccccc1-c1nc(CN2CCC(C(=O)NC3CCN(Cc4ccccc4)CC3)CC2)c(C)o1`, the viability in [1] is 91%; in test [3] it was 91% (inactive); in [4] it was 86.3% (inactive); in test [5] (setting [16]), 79%; in [5] (setting [17]) it was 86.3%; in test [11], 6.4% (active). The viability in [12] is 9.9% (active). In test [2], the Her2 level is 77.5% (inactive). Also, the differential viability (reversal) in [5] (H69AR cells + 2 uM doxorubicin) was 7.26% (inactive). Besides, the results for the inhibition in test [6], in test [7] and in [13] were -5.87% (inactive), 3% (inactive) and 1.26% (inactive), respectively. Moreover, the growth inhibition in [8] was -8.2% (inactive); in test [9], -3.5% (inactive). In test [10], the viability increase is -7.96% (inactive). For the same molecule, in test [14], the RAM network inhibition is 1.75% (inactive).

Regarding `CCOC(=O)CSC1=C(C#N)C(c2ccc(C)o2)CC(=O)N1` (configuration not stated), the viability in test [1] was 98.5%; in test [3], 98.5% (inactive); in test [4] it was 26.6% (active); in test [5] (setting [16]), 47.9%; in test [5] (setting [17]), 26.6%; in test [11], 13.7% (active). Besides, the viability in test [12] was 14.7% (active). The Her2 level in [2] is 83.5% (inactive). The differential viability (reversal) in test [5] (H69AR cells + 2 uM doxorubicin) was -21.3% (inactive). Besides, the inhibition is -4.4% (inactive) in test [6], -0.66% (inactive) in test [7] and 1.17% (inactive) in test [13]. Besides, the growth inhibition is -8.58% (inactive) in test [8] and 7.01% (inactive) in test [9]. Further, the viability increase in [10] is -5.31% (inactive). The RAM network inhibition in test [14] was 0.15% (inactive).

With `C/C=C/COC(=O)c1[nH]c2c(c1C)C(=O)CC(c1ccco1)C2` (configuration not stated), the viability in [1] was 80.5%; in test [3], 80.5% (inactive); in [4], 24.4% (active); in test [5] (setting [16]), 40.2%; in [5] (setting [17]) it was 24.4%; in [11], 16.6% (active). In [12], the viability is 19.8% (active). The Her2 level in [2] is 62% (inactive). For the same molecule, in test [5] (H69AR cells + 2 uM doxorubicin), the differential viability (reversal) is -15.9% (inactive). In addition, the inhibition in [6] was -2.67% (inactive); in test [7] it was -3.28% (inactive); in test [13], 0.985% (inactive). The results for the growth inhibition in test [8] and in [9] were -4.97% (inactive) and -2.88% (inactive), respectively. The viability increase in [10] is -4.93% (inactive). For the same molecule, the RAM network inhibition in [14] is 0.51% (inactive).

Regarding `CC1CCCCN1S(=O)(=O)c1ccc(NC(=O)c2cccs2)cc1` (configuration not stated), the viability was 73.5% in test [1]; 73.5% (inactive) in test [3]; 85.5% (inactive) in [4]; 83.6% in test [5] (setting [16]); 85.5% in test [5] (setting [17]); 76.2% (inactive) in test [11]. Further, the viability in test [12] is 82% (inactive). Besides, the Her2 level in test [2] was 83% (inactive). For the same molecule, the differential viability (reversal) in [5] (H69AR cells + 2 uM doxorubicin) is 1.84% (inactive). Besides, the inhibition was -1.17% (inactive) in test [6], -13.2% (inactive) in test [7] and 1.48% (inactive) in test [13]. Also, the growth inhibition is -8.63% (inactive) in test [8] and -13.5% (inactive) in test [9]. For the same molecule, the viability increase in [10] was -4.32% (inactive). Further, in test [14], the RAM network inhibition was 0.93% (inactive).

With `CC1(C)CC2CC(C)(CN2S(=O)(=O)c2ccc(N)cc2)C1` (configuration not stated), the viability in test [3] is 120% (inactive); in test [15], 99.6% (inactive); in [4], 89.4% (inactive); in test [5] (setting [16]), 80.9%; in [5] (setting [17]), 89.4%; in test [11], 88% (inactive). The viability in test [12] is 87.6% (inactive). Besides, the differential viability (reversal) in [5] (H69AR cells + 2 uM doxorubicin) was 8.43% (inactive). The values for the inhibition in test [6], in test [7] and in test [13] were -8.93% (inactive), -8.36% (inactive) and 0.505% (inactive), respectively. For the same molecule, the values for the growth inhibition in [8] and in [9] were -0.15% (inactive) and 8.29% (inactive), respectively. Moreover, the viability increase in test [10] is -2.62% (inactive). Also, the RAM network inhibition in test [14] is 9.14% (inactive).

For the molecule `COc1cccc(C2C(C(=O)c3cccs3)=C(O)C(=O)N2CCCn2ccnc2)c1OC` (configuration not stated), the viability in [3] is 130% (inactive); in test [15], 102% (inactive); in test [4], 109% (inactive); in test [5] (setting [16]), 88.3%; in test [5] (setting [17]) it was 109%; in test [11], 89.1% (inactive). In addition, in test [12], the viability was 89.5% (inactive). For the same molecule, the differential viability (reversal) in test [5] (H69AR cells + 2 uM doxorubicin) was 20.9% (inactive). In addition, the inhibition is -7.47% (inactive) in test [6], 3.09% (inactive) in [7] and 0.145% (inactive) in [13]. Besides, the growth inhibition was -6.37% (inactive) in test [8] and 1.34% (inactive) in [9]. For the same molecule, the viability increase in test [10] was -1.56% (inactive). Also, in test [14], the RAM network inhibition is 0.92% (inactive).
